The list is not random: actives were taken first. Their share in the collection is about 10%.
L3MBTL1 block – qHTS Assay for the Inhibitors of L3MBTL1 | Lethal(3)malignant brain tumor-like protein 1 (Homo sapiens), Q9Y468 | AlphaScreen L3MBTL1–H3K9me1 peptide binding | Potency, µM (highest dose often 57.1 µM), inactives show at the top dose activity, negative = inhibition, most hits filed as inhibitors | hit rate 0.66% among 230,000 | AID 485360, 2010; note: % is set by controls: 0 for no effect and ±100 for the full control effect; nearly all actives have a fitted effect of over 60% in size
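L3MBTL1 50 nM + b-AHA-H3(1-15)K9me1 75 nM, 30 min RT; compound added, 30 min RT; streptavidin donor/Ni-chelate acceptor beads 10 ug/mL each final, 30 min RT dark; AlphaScreen read.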
HP1b chromo inh – HTS for Inhibitors of HP1-beta Chromodomain Interactions with Methylated Histone Tails. AlphaScreen HP1-beta / biotin-H3K9me3 peptide binding. Chromobox protein homolog 1 (Homo sapiens), P83916. Potency, µM (top dose mostly 114 µM), without a hit: top-dose activity change, negative = inhibition, actives largely listed as inhibitors. hit rate 0.56% among 390,000; note: nearly all actives have a fitted effect of over 70% in size
Target sequence (P83916 whole entry, looked up): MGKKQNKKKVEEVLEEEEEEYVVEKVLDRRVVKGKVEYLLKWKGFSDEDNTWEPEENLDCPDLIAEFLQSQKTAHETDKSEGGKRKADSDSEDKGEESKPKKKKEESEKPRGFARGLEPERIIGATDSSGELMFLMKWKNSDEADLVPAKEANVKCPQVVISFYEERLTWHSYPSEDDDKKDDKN
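AlphaScreen: HP1-beta (50 nM) preformed 30 min with biotin-H3(1-18)K9me3 peptide (50 nM) in PBS pH 7.4, 0.01% Tween-20. Compound added for 30 min at RT, then streptavidin donor/nickel chelate acceptor beads (10 ug/mL) for 30 min.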
BAZ2B block – qHTS Assay for Inhibitors of BAZ2B | AlphaScreen BAZ2B-H3K14Ac peptide displacement | hit rate 4.4% among 360,000 | Potency, µM (top dose mostly 114 µM), for the others: top-dose activity change, negative = inhibition, actives largely listed as inhibitors | AID 504333, 2011; note: % is set by controls: 0 for no effect and ±100 for the full control effect; nearly all actives have a fitted effect of over 60% in size
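Compounds, titrated to a top concentration of 110 uM, were incubated 30 min at room temperature with preformed BAZ2B/acetyl-K14 H3 peptide complex (50 nM each). Proximity signal was measured by AlphaScreen after 20 min with beads.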
JMJD2A Tudor inh – qHTS Assay for Inhibitors of JMJD2A-Tudor Domain. AlphaScreen JMJD2A-Tudor / H3K4me3 peptide binding. Lysine-specific demethylase 4A (Homo sapiens), O75164. hit rate 4.4% among 390,000. Potency, µM (series often up to 114 µM), without a hit: at the highest dose activity change, negative = inhibition, actives largely listed as inhibitors. AID 504339, 2011; note: % is set by controls: 0 for no effect and ±100 for the full control effect; nearly all actives have a fitted effect of over 50% in size
G9a block – qHTS Assay for Inhibitors of Histone Lysine Methyltransferase G9a | Potency, µM (series often up to 102 µM), without a hit: top-dose activity, negative = inhibition, usual class: inhibitors | hit rate 8.8% among 350,000 | G9a H3K9 monomethylation, AlphaScreen, 2 h | Histone-lysine N-methyltransferase EHMT2 (Homo sapiens), Q96KQ7; note: % is set by controls: 0 for no effect and ±100 for the full control effect; nearly all actives have a fitted effect of over 75% in size
Target sequence (Q96KQ7 913-1193 limits assumed): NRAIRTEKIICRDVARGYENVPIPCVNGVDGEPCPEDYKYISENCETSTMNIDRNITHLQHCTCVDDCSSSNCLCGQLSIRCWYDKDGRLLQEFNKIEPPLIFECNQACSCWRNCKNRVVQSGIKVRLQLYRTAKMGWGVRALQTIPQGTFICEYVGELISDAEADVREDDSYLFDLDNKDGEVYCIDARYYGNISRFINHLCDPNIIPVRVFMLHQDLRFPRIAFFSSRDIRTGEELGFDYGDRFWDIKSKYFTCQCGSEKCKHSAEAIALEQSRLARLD
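Methyltransferase reactions run at room temperature for 2 h (20 nM enzyme, 500 nM biotin-H3K9 peptide, 20 uM SAM) after a 15 min compound preincubation; product detected by AlphaScreen beads and anti-H3K9me1 antibody.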
GLS inhibitor – qHTS for Inhibitors of Glutaminase (GLS); AID 624170, 2012; hit rate 0.21% among 410,000; GLS enzymatic activity, qHTS titration; Potency, µM (top dose mostly 45.5 µM), for inactives: top-dose activity change, negative = inhibition, usual class: inhibitors; note: % is set by controls: 0 for no effect and ±100 for the full control effect
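Two-point fluorescence kinetic (t0, 30 min RT) for hKGA; glutamate detected via glutamate oxidase–HRP–Amplex Red. Substrate: 1 mM L-glutamine solution; buffer 45 mM KH2PO4, pH 8.2.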
* = called active by the depositor; ? = inconclusive; · = no result given; ! = repeats disagree; [ ] = dose if it differs, or a comment. Calls come from the whole dose curve; as a rule, active = well fitted curve in the direction sought with a large enough effect; inconclusive = small, poorly fitted or top-dose-only effect, or another doubt; inactive = no such curve, though single readings can be large; an effect the other way counts as inactive or inconclusive. Potency is the fitted concentration of half-maximal effect.

SMILES	L3MBTL1 block	HP1b chromo inh	BAZ2B block	JMJD2A Tudor inh	G9a block	GLS inhibitor
CCOC(=O)c1cc(-c2ccc(C)cc2)nn1Cc1ccccc1	·	171%	·	109%	136%[59 µM]	0%
COC(=O)C1=C(C)N(Cc2ccccc2)C(=NCCc2c[nH]c3ccccc23)N[C@H]1c1cccc(C(F)(F)F)c1	-6%	-24%	?	56µM*	12%[12.7 µM]	1%
Cc1cc(S(=O)(=O)NCCc2csc(-c3cccc(F)c3)n2)ccc1F	·	21%[57 µM]	24%	-2%	11%[59 µM]	-15%
Cc1cc(C)c(NC(=O)C(C)n2nc(-c3ccc(C)c(C)c3)ccc2=O)c(C)c1 (stereo not given)	·	36%	?	-19%	-16%[59 µM]	-9%
O=C(c1ccccc1)N1CCN(C2CCCCCC2)CC1	·	?	56µM*	3.2µM*	?	14%
CC(=O)Nc1ccc(S(=O)(=O)N2CCC(c3nnc(-c4ccc(C)cc4)o3)CC2)cc1	-1%	37%	0%	-13%	28µM*	2%
Cc1ccc(N(Cc2cc(=O)[nH]c3ccccc23)C(=O)CCl)c(C)c1	·	3%[57 µM]	-26%	-35%	50µM*	0%
COc1cccc(C2C(C#N)=C(N)Oc3cc(C)n(Cc4ccccn4)c(=O)c32)c1OC (stereo not given)	5%	24%	6%	-5%	-6%[2.33 µM]	22%
O=c1c(O)c(-c2cccs2)oc2ccccc12	21%	27%	9%	-7%	18µM*	18%
O=C(CSc1nnc(-c2ccccc2F)o1)NC1CCCCC1	·	33%	9%	-14%	2%	1%
CCn1c(CSCc2ccc(Cl)cc2)n[nH]c1=S	·	14%	-7%	56µM*	3.2µM*	-30%
COc1cc(-c2nn3c(-c4ccco4)nnc3s2)cc(OC)c1OC	-3%	·	6%	·	22%	·
O=C(CSc1nc(-c2cccs2)cc(C(F)(F)F)n1)Nc1cc(OCC(F)(F)F)cc([N+](=O)[O-])c1	9%	-4%	-7%	22µM*	-17%[59 µM]	8%
COc1ccc(N2CCN(C(=O)Cc3ccc(C)cc3)CC2)cc1	-10%	4%	-33%	-30%	71µM*	-5%
Oc1ccc(Br)cc1CN1CCCCCCC1	·	-16%	50µM*	6.3µM*	?	33%
CCCC1OC2C[C@@H]3[C@H]4CCC5=CC(=O)C=C[C@]5(C)[C@H]4C(O)C[C@]3(C)[C@]2(C(=O)CO)O1 (stereo not given in full)	·	56%	·	-6%	·	·
O=S1(=O)c2ccccc2N(Cc2cccc(F)c2)c2ccccc21	·	25%	-2%	-13%	10%[59 µM]	1%
O=c1c2ccccc2n2c(-c3ccccc3F)nnc2n1CCc1ccccc1	·	-5%	-33%	-12%	-42%[59 µM]	14%
O=C(CC1C(=O)NCCN1Cc1ccccc1)NCCCOc1cccnc1 (stereo not given)	·	23%	-9%	-18%	50µM*	2%
Cc1cccc(C(=O)NNC(=O)c2cccc(C)c2)c1	6%	20%	4%	-6%	7%	4%
CC(C)OCCCN(CC(O)c1ccccc1)CC(O)c1ccccc1 (stereo not given)	1%	?	?	5.6µM*	7.9µM*	18%
CCOc1cc(C2Nc3ccccc3C(=O)N2Cc2ccco2)ccc1O (stereo not given)	·	26%[57 µM]	·	-14%[57.1 µM]	·	·
COC1(C)CC2C(CC1OC(=O)c1cc([N+](=O)[O-])cc([N+](=O)[O-])c1)C2(C)C (stereo not given)	-21%	?	7.1µM*	25µM*	13µM*	0%
C=CCOC(=O)c1[nH]c2c(c1C)C(=O)CC(c1ccco1)C2 (stereo not given)	?	28µM*	50µM*	20µM*	?	21%
COc1ccccc1OCC(=O)Nn1c(=S)[nH]c2ncccc2c1=O	10%	34%	1%	-12%	1%	-4%
SMILES	L3MBTL1 block	HP1b chromo inh	BAZ2B block	JMJD2A Tudor inh	G9a block	GLS inhibitor
Cc1nnc(NC(=O)c2cc(-c3ccco3)nc3ccccc23)s1	6.3µM*	·	40µM*	·	40µM*	·
COC(=O)c1c(C)sc(-c2c(-c3ccc4c(c3)OCCO4)[nH]c3c2c(=O)[nH]c(=O)n3C)c1O	·	18%	-7%	-14%	-5%[59 µM]	1%
O=S(=O)(c1ccccc1)N1CCC[C@@]2(CCN(c3ccncc3)C2)C1	·	·	·	·	-4%[12.7 µM]	·
CC(=O)N1CCC2(CC1)C/C(=N\NC(=S)Nc1ccccc1F)c1cc(O)ccc1O2	·	?	-33%	?	16µM*	24%
Cc1ccc(/C=C/C(=O)NCC2COc3ccccc3O2)o1 (stereo not given)	-3%	?	?	56µM*	?	0%
O=C(Nc1ccccc1C(=O)NC(Cc1c[nH]c2ccccc12)C(=O)O)c1ccco1 (stereo not given)	-4%	32%	10%	-13%	-27%[59 µM]	-9%
C/C(CC(=O)Nc1ccc(N(C)C)cc1)=N\NC(=O)Cc1csc(N)n1	-4%	-8%	?	?	45µM*	37%
CNCCCC12CCC(c3ccccc31)c1ccccc12	-8%	38%	-1%	-28%	71µM*!	-12%
Cc1cccc(C)c1NC(=O)Cn1c(=O)n(Cc2ccco2)c(=O)c2ccc(C(=O)NC3CCCC3)cc21	·	10%	·	-12%	-1%[59 µM]	4%
Cc1cc(C)cc(OCCCn2ccnc2)c1	·	27%	?	-27%	·	0%
Cc1cc(C=O)c(C)n1-c1cccc(C(=O)O)c1	25µM*	20%	79µM*	-18%	40µM*	-14%
O=C1c2c(O)cc(O)cc2O[C@H](c2ccc(O)c(O)c2)[C@H]1O	·	19%	?	-14%	10µM*	14%
CC(=O)N1CCc2c(sc3c2c(=O)n(-c2ccccc2C)c(=O)n3CC(=O)Nc2ccccc2)C1	·	2%	-1%	-22%	-2%[59 µM]	-6%
O=C(c1cc2ccccc2oc1=O)N(Cc1cccs1)Cc1cccs1	-1%	-16%	4%	28µM*	5%[59 µM]	-9%
Nc1cc(N)nc(SCC(=O)NC(=O)NC2CCCC2)n1	0%	20%	5%	?	9%[2.33 µM]	4%
O=C(CCS(=O)(=O)c1ccc(Br)cc1)Nc1ccc(Br)cc1F	?	-25%	50µM*	-35%[57.1 µM]	?	-2%
